# High-throughput results from PubChem BioAssay.
# NR0B1 inh: inhibitors of human orphan nuclear receptor DAX1 (NR0B1); P51843; HEK293 Gal4-DAX1 luciferase reporter, luminescence; inhibition, % at 6.75 µM; actives 0.99% (n = 340,000); AID 504766;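 active = inhibition above the mean over all tested compounds plus 3 SD, cut at about 4.2% in these data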;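 also: 0% = DAX1-transfected cells with DMSO and 100% = empty-vector control cells with DMSO; inhibition shows as a rise in luminescence from relieved DAX1 repression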
# Target sequence (P51843 207-470 limits assumed): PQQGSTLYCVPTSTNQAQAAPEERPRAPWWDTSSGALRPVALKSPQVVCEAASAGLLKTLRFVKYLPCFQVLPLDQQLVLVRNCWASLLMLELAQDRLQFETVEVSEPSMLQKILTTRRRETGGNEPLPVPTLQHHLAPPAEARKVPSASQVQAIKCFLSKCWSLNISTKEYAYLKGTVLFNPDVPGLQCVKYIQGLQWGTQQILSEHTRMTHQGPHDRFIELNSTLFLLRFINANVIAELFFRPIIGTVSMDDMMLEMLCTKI
# HSF1 inh: HSF1 inhibition | NIH3T3-HGL HSE-luciferase, MG132-induced, luminescence 8 h; active compounds read low | activity change, negative = inhibition, % at 7.5 µM (by protocol) | actives 0.77% (n = 300,000);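 active = more than half of replicate wells show activity change below -50%, luminescence cut by over half; inconclusive = some wells, but at most half, below -50%; inactive = no replicate well below -50%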;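 also: luciferase reports HSF-1 transcriptional activity via heat shock element; 0% = median of DMSO wells and -100% = zero luminescence signal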
# AHR act: activators of human aryl hydrocarbon receptor. AID 2796. activation, % at 5 µM. actives 2.5% (n = 320,000). P35869. AHR-responsive luciferase reporter cells, luminescence; in the data active = activation above about 47%;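 also: 0% = vehicle wells and 100% = reference agonist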
# HSF1 activator: increases HSF-1 driven luciferase reporter signal. NIH3T3-HGL HSF-1 luciferase reporter, MG132, 8 h; 100% = twice DMSO control signal. activation, % at 9 µM. actives 1.7% (n = 300,000);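 active = mean replicate activation of at least 50% with a set share of replicates each reaching 50%; inconclusive = only one of those two conditions met; inactive = mean below 50% and too few replicates reaching it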;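 also: 0% = median of the neutral control wells and 100% = twice that signal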
# GAA850 FXN act: frataxin GAA850 promoter activation; HEK293 lucGAA850 FXN promoter luciferase reporter, 24 h; percent of 10 µM SAHA response; activation, % at 6 µM; actives 0.56% (n = 360,000); AID 540364;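 active = activation above the average of all compounds screened plus 3 SD, cutoff fixed separately per campaign, cut at about 7.5% in these data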;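 also: 0% = DMSO wells and 100% = 10 µM SAHA wells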
# An asterisk follows results filed as active; ? = inconclusive; / = no result given. Only some compounds are listed: those with a hit (about 5.4% of all), similar ones and a draw of the others.
SMILES,NR0B1 inh,HSF1 inh,AHR act,HSF1 activator,GAA850 FXN act
Cc1ccc(OCC(=O)NC(=S)Nc2cccc(C)n2)cc1,7.8*,19.2,2.6,31.5,1.0
CC(=O)c1c(C)[nH]c(C(=O)Nc2cccc3ccccc23)c1C,-0.7,6.1,110.1*,42.7,2.0
CCc1nn(C(CC)C(=O)NCc2cccs2)c(=O)c2cc3occc3n12 (centres undefined),0.7,11.4,0.3,-2.0,2.5
O=c1c(-c2nc3ccccc3s2)cccn1Cc1ccc(Cl)c(Cl)c1,0.8,13.3,2.1,52.5*,0.3
CCc1ccc(NC(=O)CCc2nnc3ccc(N4CCCC4)nn23)cc1,-0.5,-8.5,5.9,-8.3,-4.1
c1ccc(-c2cc(-c3nc4ccccc4[nH]3)c3ccccc3n2)cc1,-1.9,-1.8,52.0*,3.8,2.5
CC1(C(=O)O)CCCN1C(=O)c1cc2ccccc2s1 (centres undefined),/,/,/,/,-2.8
COc1ccc(CN2CC(C(N)=O)Oc3ccccc32)cc1F (centres undefined),-1.3,2.6,0.3,7.2,-0.5
C=CC[C@H](CC(=O)NCCO)C(=O)N[C@H](COC(=O)[C@H](CC=C)CC(=O)OC(C)(C)C)Cc1c[nH]c2ccccc12,-2.0,/,-0.8,/,-1.2
O=C(CCCn1c(=O)[nH]c2cc(Cl)ccc2c1=O)NCCCN1CCCC1=O,0.3,-4.6,0.6,0.2,-1.6
O=C(N/N=C/c1ccco1)c1cccc(S(=O)(=O)Nc2ccccc2Cl)c1,1.9,-8.5,4.8,-8.0,-1.1
O=C(Nc1cccc2ncccc12)c1ccc(-c2ccc(Br)cc2)o1,-2.3,8.7,52.7*,6.4,-3.8
Cc1ccccc1-c1nc2cc(Cl)ccc2o1,0.2,17.6,74.9*,?,2.4
Nc1ccc2nc(SCc3ccccc3F)sc2c1,2.8,20.8,26.0,29.2,1.2
O=C(O)CC(Cc1ccc(Br)cc1)C(=O)O (centres undefined),0.7,-76.5*,0.3,-81.4,-1.5
CNC(=S)N(Cc1ccc(Cl)cc1)Cc1cccs1,-1.4,15.8,-3.0,54.0*,1.1
CCc1ccccc1NC(=O)COc1ccc2c(=O)c(Oc3cc(C)ccc3C)coc2c1,0.1,28.7,4.1,70.6*,-2.6
Cc1[nH]c2ccccc2c1/C=N/NC(=O)c1cccc(Br)c1,1.5,-4.6,67.8*,19.7,1.2
Cc1cc(C)n2ncc(C(=O)Nc3ccc4c(c3)OCO4)c2n1,-0.1,5.6,73.0*,29.0,0.3
CNC(=O)CCC(=O)Nc1ccc(C)cc1,4.7*,-6.6,8.7,8.2,2.2
CCOc1cc(/C=C2\SC(=O)N=C2N)ccc1O,0.5,-0.4,48.0*,-15.9,-0.4
COC(=O)c1c(C(=O)OC)c(-c2cccc(F)c2)n2c1CS(=O)(=O)C2,0.5,0.5,1.6,1.4,-0.2
Oc1[nH]c2ccccc2c1N=Nc1ccc(C(F)(F)F)cn1,0.0,16.5,55.3*,21.3,0.8
COc1ccc(-n2c(SCc3cn4c(C)cccc4n3)nc3ccccc3c2=O)cc1OC,-2.9,18.8,2.6,26.5,2.7
Cc1ccc(OCC(=O)N/N=C/c2ccccc2)c([N+](=O)[O-])c1,0.5,7.1,/,31.0,-1.2
SMILES,NR0B1 inh,HSF1 inh,AHR act,HSF1 activator,GAA850 FXN act
CCOc1ccccc1N/C(=C(/C(Cl)=C(Cl)Cl)[N+](=O)[O-])n1cncn1,0.3,/,54.1*,/,0.4
CCOC(=O)C1=C(C)NC2(O)c3ccccc3C(=O)C12O (centres undefined),0.6,-0.8,13.0,4.8,-1.6
Cc1ccc(C)c(NC(=O)C2COc3ccccc3O2)c1 (centres undefined),0.1,10.2,-1.5,8.9,1.8
CC1CCc2c(sc(NC(=O)CSc3nnc(-c4ccccc4)o3)c2C#N)C1 (centres undefined),-0.2,25.2,8.6,53.2*,6.9
Cc1ccc(S(=O)(=O)NCCC(=O)NCCc2ccc(S(N)(=O)=O)cc2)cc1C,0.5,/,-0.1,/,-1.5
c1ccc(Nc2nc(-c3ccccc3)ns2)cc1,2.1,22.5,29.2,59.3*,6.7
Cc1ccc2c(c1)N(CC(=O)NC1CCC(C)CC1)C(=O)c1cccnc1O2 (centres undefined),4.2,7.7,7.7,-1.1,-0.5
Nc1ccc(O)c2ccccc12,/,-3.9,57.3*,14.6,/
Cc1cc(O)cc(C)c1NS(=O)(=O)c1ccc2ccccc2c1,-1.6,2.6,3.6,3.7,1.0
Cc1cc(NC(=O)CN2C(=O)NC3(CCCCCC3)C2=O)no1,1.7,-5.1,3.4,6.9,0.3
Clc1ccc(SCCCCN2CCOCC2)cc1,0.0,3.0,-0.4,-14.0,-0.8
CCn1c(C)cs/c1=N\S(=O)(=O)c1ccccc1,1.3,2.6,2.1,-4.9,-0.5
O=C1/C(=C\c2ccc([N+](=O)[O-])cc2)CCc2ccccc21,2.5,28.8,-7.6,60.3*,7.1
O=C(O)COc1ccccc1/C=N/NC(=O)c1ccc(F)cc1,0.6,-10.2,1.7,-20.2,-3.1
CCNS(=O)(=O)c1ccc(CCC(=O)NCc2ccc3c(c2)OCO3)cc1,2.2,6.8,3.4,53.8*,-1.0
COc1ccc(-n2nc3ccc(N)cc3n2)cc1,-1.5,/,/,/,-9.7
CCCCNC(=S)N/N=C/c1cccc(OCC)c1O,0.4,52.2,1.5,80.7*,2.8
CC1CCCN(CC(=O)Nc2cc(S(=O)(=O)N3CCOCC3)ccc2N2CCCC2)C1 (centres undefined),0.6,/,0.8,/,0.7
CC(OC(=O)c1ccco1)C(=O)NCc1ccc2c(c1)OCO2 (centres undefined),1.9,3.3,-0.5,28.4,1.6
O=C1C(c2c(O)[nH]c3ccccc23)=Nc2ccccc21,1.3,9.1,59.7*,8.8,-1.3
Cc1[nH]c2c(C)cccc2c1CCNC(=O)c1ccc2c(c1[N+](=O)[O-])C(=O)c1ccccc1C2=O,-0.3,22.7,4.0,53.2*,-8.0
Cc1[nH]c2ccccc2c1/C=N/NC(=O)c1cc(-c2ccncc2)nc2ccccc12,-0.4,2.0,56.6*,10.6,-6.3
CCC(C)C(=O)C(=O)N1CCC(n2nccc2NC(=O)CCOc2ccccc2)CC1 (centres undefined),0.4,/,/,/,2.5
O=C(N/N=C/c1ccccc1OC(F)F)c1cc(-c2ccncc2)nc2ccccc12,0.5,7.8,25.2,-0.4,-3.4
Cc1nnc(N2C(=O)c3cccc4cccc(c34)C2=O)s1,-0.1,-55.1*,68.0*,-63.3,4.2
Cc1ccc2c3c1C1(C(=O)N3C(C)(C)CC2C)C(C#N)=C(N)Oc2cc(O)ccc21 (centres undefined),-1.5,7.1,10.4,-12.1,-4.5
